# From PubChem
# TROY NFkB inh – inhibitors of TROY-driven NF-kB signaling, primary screen, Q293 LMP1-TROYcd cells, NF-kB luciferase, uHTS; Q293 LMP1-TROYcd NF-kB luciferase reporter, 4 h; inhibition, % at 10 µM; 360,000 tested, 0.98% active;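 active = compounds whose plate-normalised and pattern-corrected inhibition of the luciferase reporter signal at the single screening dose is 50% or more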
# HIF-2a block – HIF-2a reporter inhibitors, primary screen, luminescence, 786-0 RCC cells | inhibition, % at 18.8 µM | 786-0 RCC cells HIF-2a reporter, luciferase luminescence, overnight | 360,000 tested, 0.72% active;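 active = inhibition of the luminescence signal of 40% or more relative to plate controls, in a single-dose primary screen at 18.75 µM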
# Peg3 promoter – Peg3 promoter-driven luciferase inhibitors, primary screen, cell-based, HeLa, luciferase luminescence; inhibition, % at 20 µM; HeLa PEG-Prom luciferase reporter, overnight; AID 588405, 2011; 360,000 tested, 1.7% active;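 active = inhibition of at least 50% at 20 µM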
# TWEAK-Fn14 inh – inhibitors of TWEAK-Fn14 signaling, primary screen, luciferase reporter cells, uHTS; AID 1159606, 2016; 360,000 tested, 2% active; TWEAK-stimulated Fn14 reporter cells, luciferase luminescence, 8 h; inhibition, % at 10 µM; in the data active = inhibition above about 50%
# CF NFkB block – inhibitors of PAF-induced NF-kB signaling, primary screen, cell-based, GFP fluorescence, uHTS; AID 588850, 2011; 360,000 tested, 0.86% active; inhibition, % at 5 µM; KKLEB NF-kB-GFP reporter, GFP fluorescence overnight;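 active = at least 50% inhibition at 5 µM, scaled per plate between neutral and stimulator controls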;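 also: PAF is a Pseudomonas aeruginosa culture filtrate used as stimulus; plate controls were PAF-stimulated DMSO wells for no effect and unstimulated DMSO wells for full effect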
# KKLEB tox – cytotoxicity in KKLEB CF airway cells, primary screen, cytotoxicity control for CF NF-kB inhibitor project, cell-based, uHTS, fluorescence assay plates. 360,000 tested, 0.36% active. KKLEB CF airway cells viability, ATPlite luminescence, overnight; hits give low values; cells stimulated with P. aeruginosa culture filtrate. activity change (cytotoxicity), % at 5 µM;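 active = corrected activity change at or below -50% at 5 µM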
# An asterisk follows results filed as active; i = inactive; . = not tested or not shown. Compounds with a hit are over-represented: about 4% of the library has one in this group of screens.
SMILES,TROY NFkB inh,HIF-2a block,Peg3 promoter,TWEAK-Fn14 inh,CF NFkB block,KKLEB tox
Cc1ccccc1/C=C/C12NC(=O)CN1c1ccccc1C2(C)C (configuration not stated),29.3,-18.9,-7.6,56.5*,6.3,10.6
CCCCCc1nnc(NC(=O)C2=COCCO2)s1,-6.8,-117.2,-252.9,17.5,5.2,-2.0
O=C(O)c1ccc(-n2c(O)c(C=C3N=c4ccccc4=N3)sc2=S)cc1,-6.6,-1.5,3.1,53.6*,16.8,0.1
O=C(/C=C/Nc1ccc(F)cc1Br)c1ccccc1,76.5*,52.1*,39.1,90.3*,3.6,-71.5*
Cc1cc(C(=O)CSc2nnc3c(Cl)cc(Cl)cn23)c(C)n1C,-5.7,7.1,9.9,-8.5,7.3,3.4
O=C(CCNS(=O)(=O)c1ccccc1F)N1CCN(Cc2ccccc2)CC1,-3.7,-1.7,12.2,-9.2,-0.6,-3.0
Cn1c(=N)n(CC(=O)c2ccc(Cl)c(Cl)c2)c2ccccc21,19.6,-61.8,80.8*,85.0*,-27.9,-32.8
Cc1ccc(/C=N/NC(=O)CSc2nc3ccccc3[nH]2)o1,-8.5,-35.1,-14.0,10.6,-3.8,2.8
COCCn1c(C)cc(C2=NNC(=Nc3ccccc3)SC2)c1C,82.0*,-97.8,-119.9,76.4*,-4.2,2.4
CCOc1ccc2nc3cc(N=Nc4ccc(N)nc4N)ccc3c(N)c2c1,-21.8,11.3,74.0*,-118.3,-99.7,-2.3
C=CCNC(=O)c1ccsc1N,.,7.8,.,.,.,.
CCn1cc(C(=O)N[C@@H](CCSC)C(=O)NCCN2CCOCC2)c(=O)c2cc3c(cc21)OCO3,-30.2,9.8,2.8,12.6,-4.2,1.7
NC(COCc1ccccc1)c1csc(Nc2ccc(C(F)(F)F)cn2)n1 (configuration not stated),13.3,9.3,101.7*,-7.5,-5.2,7.0
O=[N+]([O-])c1ccc(-c2nc3ccc([N+](=O)[O-])cc3[nH]2)cc1,9.4,-218.1,-213.3,-49.0,13.9,-10.6
C=CCN1C(=O)S/C(=C/c2ccsc2)C1=O,-79.3,-63.3,-173.4,-13.6,-14.5,-4.5
CC(=O)Nc1cccc(-c2csc(Nc3ccc(Cl)cn3)n2)c1,40.9,-295.7,-241.3,35.2,-26.7,7.8
O=C(NCC1CCCN(Cc2ccc3c(c2)OCCO3)C1)c1ccc2c(c1)OCO2 (configuration not stated),-23.9,18.6,0.0,-3.7,4.2,-10.3
CCOC(=O)N1CCN(Cc2nc(N)nc(Nc3ccc(Oc4ccccc4)cc3)n2)CC1,15.1,-59.1,9.8,51.7*,18.5,4.3
Nc1cc(Cl)ccc1CN1C(=O)c2ccccc2C1=O,-30.9,-218.9,-247.2,-25.9,-90.2,4.0
COc1ccc(C2C3=C(Nc4ncnn42)c2ccccc2CCC3)cc1 (configuration not stated),-9.4,11.1,18.9,-11.3,0.0,-7.0
NNC(=O)c1ccc(S(=O)(=O)N2CCc3ccccc32)cc1,14.1,13.9,0.9,-1.7,-11.8,6.0
Cc1ccnc(NC(=O)c2cccs2)c1,-42.4,-173.5,-195.6,-5.5,0.6,-0.8
CCCCC1CCC(c2nc(-c3ccccn3)no2)CC1 (configuration not stated),25.4,-63.6,-121.8,55.5*,0.0,-5.8
CCOC(=O)c1c2c(n(Cc3ccccc3)c1C)C(=O)C(=O)c1ccccc1-2,64.9*,89.3*,93.4*,104.5*,61.3*,-75.3*
CCOC(=O)N1CCN(C(=O)c2ccc(NS(C)(=O)=O)cc2)CC1,-2.4,-7.7,-9.5,17.0,-11.6,3.0
SMILES,TROY NFkB inh,HIF-2a block,Peg3 promoter,TWEAK-Fn14 inh,CF NFkB block,KKLEB tox
Cn1c(-c2ccc(F)c(F)c2)cc2onc(-c3ccccc3)c2c1=O,-5.6,-334.7,i,9.0,-35.9,-3.3
COCCn1c(SCC(=O)Nc2ccccc2OC)nc2c([nH]c3ccccc32)c1=O,6.9,30.9,24.1,42.7,-6.9,0.8
O=C(CC(=O)NCc1ccc(Cl)cc1)NCc1ccccc1,-5.1,9.1,-0.6,3.5,14.5,2.0
CCOC(=O)CSc1nc2cc3c(cc2cc1C#N)OCO3,-59.8,-221.9,-363.2,-6.4,-7.7,3.1
O=C(NNC(=O)C12CC3CC(CC(C3)C1)C2)c1ccccn1,-10.6,0.4,60.2*,-78.7,22.8,-9.0
CCOC(=O)c1c(C)oc2c1cc(O)c1ccccc12,26.9,-37.0,-303.2,74.0*,-14.7,-5.2
CC(C)(C)OC(=O)NC(CNCc1ccccc1)Cc1ccccc1 (configuration not stated),-2.6,2.1,-10.6,0.2,-13.2,16.2
COc1ccc2oc(-c3ccccc3)cc(=O)c2c1,4.9,-15.3,-44.3,73.8*,-12.8,-36.2
Cc1cc(=O)[nH]c(SCc2cccc3ccccc23)n1,19.1,27.7,-2.1,-5.5,-2.8,-10.4
Cc1ccccc1CC(=O)Nc1sc(C(C)C)cc1C(=O)N1CCOCC1,2.3,6.2,16.7,-13.3,3.6,12.1
CC1=C(Nc2ccc(C(=O)O)cc2)C(=O)c2ccccc2C1=O,-44.2,-11.7,-2.8,2.9,33.4,10.5
CC(=O)Nc1sc(C)c(C)c1C(=O)OCC(=O)N(C)c1c(N)n(Cc2ccccc2)c(=O)[nH]c1=O,-22.5,15.7,8.8,-9.7,21.7,-16.9
COc1cc2cc(C(=O)Nc3ccc4c(c3)OCCO4)[nH]c2cc1OC,77.0*,19.9,0.4,93.2*,-9.8,8.1
COC(=O)c1ccc(CSc2ncnc3c2nnn3-c2ccc(F)cc2)o1,55.3*,-57.4,-35.2,-22.4,12.4,-8.1
CSc1ccc(CN2CCC2(C)C(=O)Nc2cccc(NS(C)(=O)=O)c2)cc1 (configuration not stated),14.4,7.5,11.3,12.6,1.0,-0.7
COc1ccc(CNc2nc(S(=O)(=O)c3ccccc3)c(Cl)s2)cc1OC,46.1,22.9,20.1,69.9*,19.4,-10.6
CCOC(=O)c1sc(NC(=O)CSc2nnnn2-c2ccc(C)cc2)c(C(=O)OCC)c1C,13.0,-8.5,5.5,-5.5,5.7,-11.1
CCCCC(CCC(=O)O)(C(=O)OCC)c1csc(N)n1 (configuration not stated),.,10.9,2.7,73.4*,8.0,-1.2
COCCCNCC(O)COc1ccccc1F (configuration not stated),-5.4,15.6,-0.1,97.8*,3.6,3.7
Cc1ccc(/C=C/C(=O)c2ccccc2O)cc1,-63.4,-89.3,-208.2,1.5,-5.1,5.7
CCCCCn1c(N(C)Cc2ccccc2)nc2c1c(=O)[nH]c(=O)n2C,-13.1,17.4,55.1*,9.8,24.8,3.5
